Assay results: paper PMC5540273 (PLoS ONE, 2017)
Read-outs that look alike come from different tables or passages of the source.

Columns and labels:
AAK1 = conditions: n = 1
ABL1-nonphosphorylated = conditions: concentration: 1 μM,replicates: in singlicate; n = 1
ABL1-phosphorylated = conditions: concentration: 1 μM,replicates: in singlicate; n = 1
ABL2 = conditions: concentration: 1 μM,replicates: in singlicate; n = 1
ACVR1B = conditions: concentration: 1 μM,replicates: in singlicate; n = 1
ACVR1 = conditions: concentration: 1 μM,replicates: in singlicate; n = 1
ACVR2A = conditions: concentration: 1 μM,replicates: in singlicate; n = 1
ACVR2B = conditions: concentration: 1 μM,replicates: in singlicate; n = 1
ACVRL1 = conditions: concentration: 1 μM,replicates: in singlicate; n = 1
ADCK3 = tested on: T1, ADCK3; conditions: concentration: 1 μM,replicates: in singlicate; n = 1
T1 construct: gene CABC1

[1] = concentration: 1 μM,replicates: in singlicate
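Further: KINOMEscan kinase panel screen.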

Row | SMILES | %Inh (AAK1; [1]) [%] | %Inh (ABL1-nonphosphorylated) [%] | %Inh (ABL1-phosphorylated) [%] | %Inh (ABL2) [%] | %Inh (ACVR1B) [%] | %Inh (ACVR1) [%] | %Inh (ACVR2A) [%] | %Inh (ACVR2B) [%] | %Inh (ACVRL1) [%] | %Inh (ADCK3) [%] | %Inh (AAK1; 1 µM) [%]
1 | Cc1nnc(-c2ccc3occ(-c4ccc(S(C)=O)cc4)c3n2)o1 (stereo not drawn) | 0 | 43 | 30 | 16 | 0 | 0 | 0 | 0 | 0 | 2 | 
2 | CS(=O)(=O)c1cccc(CNc2nc(Nc3ccc4c(c3)[C@@H]3C[C@@H]4CNC3=O)ncc2C(F)(F)F)c1 | 92.6 | 97.9 | 93.2 | 66 | 0 | 0 | 0 | 0 | 0 | 0 | 
3 | COC(=O)Nc1nc2cc(Oc3ccc(NC(=O)Nc4cc(C(F)(F)F)ccc4Cl)cc3)ccc2[nH]1.Cl [GW697465] | 0 | 97 | 32 | 89 | 0 | 0 | 0 | 0 | 0 | 82 | 
4 | CCn1c(-c2nonc2N)nc2cncc(Br)c21 [SB-738004] | 67 | 0 | 0 | 0 | 30 | 0 | 0 | 9 | 0 | 25 | 
5 | CC(C(=O)NC1CCN(c2ccnc(Nc3ccc(F)cc3)n2)C1)c1ccc(Cl)cc1 (stereo not drawn) [GSK1379713] | 14 | 0 | 0 | 9 | 0 | 0 | 0 | 0 | 0 | 0 | 
6 | CCN1CCN(CCCC(=O)Nc2n[nH]c3nc(-c4ccc(O)cc4)c(Br)cc23)CC1 [SB-731579] | 0 | 64 | 31 | 100 | 0 | 78 | 0 | 2 | 63 | 0 | 
7 | COC(=O)c1cccc(NC(=O)NC2CCN(c3ccnc(Nc4cc(OC)c(OC)c(OC)c4)n3)C2)c1 (stereo not drawn) [GSK1379767] | 68 | 0 | 0 | 1 | 0 | 33 | 35 | 6 | 0 | 21 | 
8 | CC(=O)Nc1ccc(-c2cc3ncnc(SCC(=O)O)c3s2)cc1 | 44 | 15 | 3 | 8 | 2 | 0 | 4 | 30 | 27 | 0 | 
9 | Cn1cc(-c2cccc3c(N)c(C(N)=O)nnc23)cn1 | 36 | 24 | 0 | 9 | 28 | 63 | 27 | 29 | 3 | 15 | 
10 | Cl.c1ccc(Oc2ccc(Nc3ccnc4cc(-c5ccc(CN6CCNCC6)o5)ccc34)cc2)nc1 [GW567142] | 2 | 99.7 | 84 | 42 | 0 | 0 | 0 | 41 | 0 | 0 | 
11 | Cc1cccc(-c2nc(Nc3ccncc3)c3sccc3n2)n1 [GW869641] | 25 | 0 | 16 | 0 | 96.5 | 0 | 42 | 41 | 14 | 0 | 
12 | C[C@@H]1CNc2c(sc3ccc4nc(-c5ccncc5)ccc4c23)C(=O)N1 | 49 | 38 | 11 | 0 | 0 | 0 | 1 | 30 | 10 | 0 | 
13 | COC(=O)c1cccc(NC(=O)NC2CCN(c3ccnc(NCc4ccc(F)cc4)n3)CC2)c1 [GSK1379860] | 0 | 0 | 0 | 14 | 0 | 0 | 0 | 23 | 0 | 5 | 
14 | Cl.Cl.NC[C@H](CC1CCCCC1)NC(=O)c1ccc(-c2ccnc3[nH]ccc23)s1 [GSK1581428] |  | 0 | 0 | 8 | 0 | 5 | 61 | 0 | 0 | 13 | 75
15 | COc1cc2nccc(Nc3ccc(Oc4ccccc4)cc3)c2cc1OC.Cl [GI261656] | 6 | 89 | 14 | 16 | 0 | 0 | 0 | 0 | 0 | 5 | 
16 | CS(=O)(=O)Nc1ccc(-c2ccnc3[nH]ccc23)cc1 [GSK993273] | 79 | 0 | 1 | 16 | 0 | 3 | 0 | 0 | 0 | 12 | 
17 | COc1cccc(OC)c1C(=O)Nc1cccc(-c2nn3ccccc3c2-c2ccnc(Nc3cccc(F)c3)n2)c1 [GSK361065] | 0 | 28 | 18 | 100 | 15 | 17 | 7 | 27 | 7 | 0 | 

Row | SMILES | %Inh (AAK1; [1]) [%] | %Inh (ABL1-nonphosphorylated) [%] | %Inh (ABL1-phosphorylated) [%] | %Inh (ABL2) [%] | %Inh (ACVR1B) [%] | %Inh (ACVR1) [%] | %Inh (ACVR2A) [%] | %Inh (ACVR2B) [%] | %Inh (ACVRL1) [%] | %Inh (ADCK3) [%] | %Inh (AAK1; 1 µM) [%]
18 | O=C(Nc1ccccc1)c1cccc(Oc2ccc3nccn3n2)c1 | 1 | 12 | 0 | 3 | 5 | 6 | 0 | 5 | 2 | 19 | 
19 | O=C(NOCC1CC1)c1cc(Br)c(F)c(F)c1Nc1ccc(I)cc1Cl | 0 | 52 | 0 | 0 | 0 | 0 | 2 | 0 | 0 | 7 | 
20 | CSc1nccc(-c2c(-c3ccc(F)cc3)ncn2CCCN2CCOCC2)n1.Cl [SB-217146] | 0 | 35 | 31 | 0 | 0 | 0 | 0 | 0 | 0 | 0 | 
21 | C[C@@H](Oc1cc(-n2cnc3ccc(-c4ccncc4)cc32)sc1C(N)=O)c1ccccc1Cl [GSK483724] | 60 | 0 | 0 | 21 | 0 | 32 | 0 | 0 | 0 | 52 | 
22 | C[C@@H](Oc1cc(-n2cnc3cc(-c4ccncc4)ccc32)sc1C(N)=O)c1ccccc1Cl [GSK479719] | 61 | 0 | 25 | 22 | 0 | 10 | 0 | 0 | 0 | 12 | 
23 | CC(=O)c1c(-c2ccncc2)[nH]c(-c2ccncc2)c1C [GW493036] | 14 | 0 | 0 | 7 | 0 | 7 | 0 | 17 | 0 | 4 | 
24 | Cc1ccc(CC(=O)N2CCc3cc(-c4cn(C)c5ncnc(N)c45)ccc32)cc1 [GSK2634758] | 33 | 42 | 5 | 24 | 20 | 0 | 0 | 0 | 0 | 6 | 
25 | CN(c1ccc2c(c1)nc(NCc1ccc(F)cc1)n2C)c1ccnc(Nc2ccc(CS(C)(=O)=O)cc2)n1.Cl [GW813244] | 30 | 97.2 | 79 | 75 | 3 | 17 | 0 | 0 | 0 | 0 | 
26 | Cc1ccn2nc(-c3ccc(F)cc3)c(-c3ccncc3)c2c1.Cl [GW457859] | 0 | 0 | 0 | 0 | 0 | 9 | 0 | 32 | 0 | 17 | 
27 | Cc1n[nH]c2cc(Nc3ccnc(Nc4cccc(CN5CCOCC5)c4)n3)ccc12 [GW682569] | 71 | 22 | 26 | 23 | 36 | 85 | 0 | 39 | 17 | 19 | 
28 | CC(=O)Nc1nc2cnc(Nc3cc(NC(=O)c4cccc(CC(C)(C)C#N)c4)ccc3C)nc2s1 | 23 | 99.7 | 50 | 61 | 0 | 0 | 11 | 0 | 0 | 3 | 
29 | c1ccc(Oc2ccc(Nc3ccnc4ccc(-c5ccccn5)cc34)cc2)cc1 [GW407034] | 13 | 0 | 0 | 17 | 0 | 5 | 6 | 13 | 0 | 12 | 
30 | Cn1ccc2ncnc(Oc3ccc(NC(=O)Nc4cnn(C(C)(C)C)c4)c(Cl)c3)c21 | 3 | 87 | 39 | 11 | 2 | 0 | 0 | 0 | 17 | 0 | 
31 | NC(=O)c1ccc(-c2cc3ncnc(SCC(=O)O)c3s2)cc1 | 4 | 57 | 20 | 0 | 0 | 0 | 8 | 17 | 0 | 25 | 
32 | OCCn1cc(-c2cnc3nnn(Cc4ccc5ncccc5c4)c3n2)cn1 | 0 | 32 | 0 | 0 | 51 | 0 | 0 | 0 | 0 | 0 | 
33 | N#Cc1cccc(C(=O)NC2CCN(c3ccnc(Nc4ccc(F)cc4)n3)C2)c1 (stereo not drawn) [GSK1379708] | 0 | 0 | 0 | 4 | 0 | 31 | 0 | 0 | 0 | 0 | 
